Screening data from PubChem.
Rows were chosen to be rich in hits. Some 1.5% of all compounds tested hit in one or more screens of this group.
Cardiac RTF inh – cardiac RTF calcium desensitization | P19429+P45379 | hit rate 0.12% among 340,000 | IANBD-labeled cardiac RTF, Ca2+ fluorescence | AID 493244 | inhibition, % at 7.15 µM;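 active means inhibition above the mean inhibition of all tested compounds plus 3 SD, cut at about 17% in these data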;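 further: assay run at fixed EC70 calcium of 1.6 mM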
RTF Ca sens act – increases calcium sensitivity of human cardiac regulated thin filaments; IANBD-labeled TnC RTF fluorescence at EC20 calcium; 0% EC20 calcium, 100% full calcium; activation, % at 7.2 µM; hit rate 0.24% among 340,000; P19429+P45379;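 active means activation above the mean over all tested compounds plus 3 SD, cut at about 30% in these data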;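 further: rise in fluorescence read as greater calcium sensitivity of cardiac thin filaments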
IDE act – boosts human insulin-degrading enzyme activity in HEK cells | P14735 | FAbeta-B cleavage, fluorescence polarization; 0% vehicle, 100% cell-free pure enzyme wells | activation, % at 5.96 µM | hit rate 0.073% among 340,000 | AID 493087;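 active means activation above the mean of all tested compounds plus 3 SD, set per screening campaign, cut at about 17% in these data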
Target sequence (P14735 whole entry, looked up): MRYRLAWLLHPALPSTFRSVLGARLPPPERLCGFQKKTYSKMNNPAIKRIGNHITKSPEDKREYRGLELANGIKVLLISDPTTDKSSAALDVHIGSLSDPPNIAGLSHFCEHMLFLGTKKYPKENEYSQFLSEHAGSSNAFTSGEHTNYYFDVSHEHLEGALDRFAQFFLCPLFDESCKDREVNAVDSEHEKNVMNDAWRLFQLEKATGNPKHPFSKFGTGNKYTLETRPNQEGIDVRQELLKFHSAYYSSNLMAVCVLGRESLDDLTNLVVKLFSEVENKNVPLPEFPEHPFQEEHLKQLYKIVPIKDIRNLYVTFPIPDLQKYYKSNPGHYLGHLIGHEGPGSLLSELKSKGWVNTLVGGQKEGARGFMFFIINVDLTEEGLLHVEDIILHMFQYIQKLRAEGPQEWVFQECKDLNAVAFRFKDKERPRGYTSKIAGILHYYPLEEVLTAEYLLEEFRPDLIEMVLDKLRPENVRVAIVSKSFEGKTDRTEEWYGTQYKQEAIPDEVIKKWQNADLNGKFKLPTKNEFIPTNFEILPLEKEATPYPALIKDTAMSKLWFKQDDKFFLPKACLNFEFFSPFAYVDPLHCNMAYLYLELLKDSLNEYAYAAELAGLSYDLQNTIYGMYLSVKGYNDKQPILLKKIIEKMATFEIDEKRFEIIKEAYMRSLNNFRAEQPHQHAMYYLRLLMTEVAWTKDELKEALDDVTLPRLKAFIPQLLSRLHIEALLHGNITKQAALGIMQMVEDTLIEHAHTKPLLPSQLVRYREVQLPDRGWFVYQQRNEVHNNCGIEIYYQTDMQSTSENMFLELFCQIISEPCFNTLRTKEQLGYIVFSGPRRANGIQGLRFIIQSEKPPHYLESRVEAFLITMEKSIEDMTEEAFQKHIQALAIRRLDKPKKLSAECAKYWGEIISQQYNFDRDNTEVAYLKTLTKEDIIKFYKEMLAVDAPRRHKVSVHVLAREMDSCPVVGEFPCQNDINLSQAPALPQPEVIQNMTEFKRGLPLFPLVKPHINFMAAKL
TPT1 inhibitor – inhibitors of Candida albicans tRNA 2'-phosphotransferase TPT1 | recombinant caTPT1, FP RNA substrate dephosphorylation | hit rate 0.81% among 300,000 | AID 1962 | inhibition, % at 5 µM;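 active means inhibition above the mean of all tested compounds plus 3 SD, set per screening campaign, cut at about 24% in these data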;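 further: plate controls were DMSO alone for no effect and ferristatin control at 100 nM for full effect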
IDE inh – inhibitors of human insulin-degrading enzyme in cells. P14735. HEK cells, FAbetaB cleavage, fluorescence polarization. inhibition, % at 5.59 µM. hit rate 0.41% among 320,000. AID 434962;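 active means percent inhibition above the average of all tested compounds plus 3 SD, set per screening campaign, cut at about 16% in these data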;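 further: IDE supplied by intact live HEK cells; FP after avidin binding of uncleaved biotin substrate so inhibition keeps polarization high; 0% = DMSO wells and 100% = 60 µM reference IDE inhibitor Ii1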
CRFBP-R2 agonist – CRF-BP/CRF-R2 complex agonism; AID 588473; HEK293 CRF-R2/CRF-BP, calcium dye fluorescence (FLIPR); percent of saturating CRF peptide response; activation, % at 13.2 µM; hit rate 0.46% among 350,000;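 active means activation of at least 50%, plus an integration ratio under a set limit after plate pattern correction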;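 further: plate controls were neutral control wells without compound for no effect and CRF at EC100 for full effect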
Starred values were filed as active, the others as inactive.

How did CCOc1cc(C)c(C(C)C)cc1S(=O)(=O)n1cnc(C)c1 do in these assays?
TPT1 inhibitor: -2; IDE inh: 1; CRFBP-R2 agonist: 104*

What do the screens show for `Nc1cc2c(cc1C(=O)c1cccc(Br)c1)OCCO2`?
Cardiac RTF inh: 4; RTF Ca sens act: -6; IDE act: 1; TPT1 inhibitor: -2; IDE inh: 4; CRFBP-R2 agonist: 1

What do the screens show for `c1nnc(NCNc2nncs2)s1`?
CRFBP-R2 agonist: 60*

What do the screens show for `CCOC(=O)N1CCN(CC(O)c2ccc3cc[nH]c3c2)CC1` (stereo not given)?
Cardiac RTF inh: -4; RTF Ca sens act: 3; IDE act: -1; TPT1 inhibitor: -1; IDE inh: 3; CRFBP-R2 agonist: 58*

How did CN1CCN(C(=O)/C(=C/c2ccc(F)cc2)NC(=O)c2ccccc2)CC1 do in these assays?
Cardiac RTF inh: -5; RTF Ca sens act: -9; IDE act: 5; TPT1 inhibitor: 0; IDE inh: 3; CRFBP-R2 agonist: 0

How did c1ccc(CCNc2nc3ccccc3n3nnnc23)cc1 do in these assays?
Cardiac RTF inh: -6; RTF Ca sens act: 7; IDE act: 1; TPT1 inhibitor: -1; IDE inh: 7; CRFBP-R2 agonist: 82*

What do the screens show for `C#CCOCCOCCOCCNc1nc(N2CCN(C(=O)CCCCCCCCCCNC(=O)Cn3cc(C[C@@H](C)O)nn3)CC2)nc(N2CCN(C(=O)CCCCCCCCCCNC(=O)[C@@H]([C@H](C)CC)n3cc(CCCCCN)nn3)CC2)n1`?
Cardiac RTF inh: -8; RTF Ca sens act: 8; IDE act: 26*; TPT1 inhibitor: -4; IDE inh: 10; CRFBP-R2 agonist: 32

What do the screens show for `CC1(c2ccc([N+](=O)[O-])cc2)NC(=O)N(CC(=O)c2ccc3c(c2)OCO3)C1=O` (stereo not given)?
Cardiac RTF inh: 5; RTF Ca sens act: -1; IDE act: -3; TPT1 inhibitor: 1; IDE inh: -1; CRFBP-R2 agonist: 60*

Results for COc1ccc(S(=O)(=O)NCCCn2ccnc2)cc1Cl ?
Cardiac RTF inh: 1; RTF Ca sens act: 0; IDE act: 4; TPT1 inhibitor: 0; IDE inh: 4; CRFBP-R2 agonist: 0

What do the screens show for `O=C(Nc1nnc(-c2ccccc2)o1)c1nc2ccccc2s1`?
Cardiac RTF inh: -8; RTF Ca sens act: 6; IDE act: 6; TPT1 inhibitor: 0; IDE inh: -2; CRFBP-R2 agonist: 140*

Results for N#Cc1c(N)n(-c2ccccc2N)c2nc3ccccc3nc12 ?
Cardiac RTF inh: 4; RTF Ca sens act: -5; IDE act: 4; TPT1 inhibitor: 7; IDE inh: 1; CRFBP-R2 agonist: -5

Results for COc1ccc(C(=O)CC(SCC(NC(C)=O)C(=O)O)c2ccc(Cl)cc2)cc1OC (stereo not given) ?
Cardiac RTF inh: -7; RTF Ca sens act: 1; IDE act: 0; TPT1 inhibitor: -2; IDE inh: 2; CRFBP-R2 agonist: 0

What do the screens show for `COc1ccc2nc(SCC(=O)NC3(C#N)CCCCC3)[nH]c2c1`?
Cardiac RTF inh: 3; RTF Ca sens act: -3; IDE act: 1; TPT1 inhibitor: 0; IDE inh: 1; CRFBP-R2 agonist: -1

How did CCOC(=O)/C(=C/c1ccc(N2CCC(c3ccccc3)=N2)cc1)C(C)=O do in these assays?
Cardiac RTF inh: -26; RTF Ca sens act: 11; IDE act: -18; CRFBP-R2 agonist: 254*

How did O=C(Nc1cc(S(=O)(=O)N2CCOCC2)ccc1N1CCOCC1)c1ccccc1F do in these assays?
Cardiac RTF inh: -6; RTF Ca sens act: 2; IDE act: 20*; IDE inh: 3; CRFBP-R2 agonist: 0

How did COc1ccc(CNC(=O)c2ccc(CS(=O)Cc3ccc(Cl)cc3)o2)cc1 (stereo not given) do in these assays?
Cardiac RTF inh: 3; RTF Ca sens act: -2; IDE act: -1; TPT1 inhibitor: 2; IDE inh: 8; CRFBP-R2 agonist: 0

Results for C#CCOCCOCCOCCNc1nc(N2CCOCC2)nc(N2CCN(C(=O)CCCCCCCCCCNC(=O)[C@H]([C@@H](C)CC)n3cc(CCCCN=C(N)N)nn3)CC2)n1 ?
Cardiac RTF inh: 8; RTF Ca sens act: 14; IDE act: 4; TPT1 inhibitor: -1; IDE inh: 3; CRFBP-R2 agonist: -1

What do the screens show for `O=C(CS)Nc1ccc2ccccc2c1`?
Cardiac RTF inh: -15; RTF Ca sens act: 2; IDE act: -13; TPT1 inhibitor: 0; IDE inh: 17*; CRFBP-R2 agonist: 0

How did Cc1cc(NS(=O)(=O)c2ccc(NC(=S)NC(=O)/C=C/c3ccccc3)cc2)no1 do in these assays?
Cardiac RTF inh: 4; RTF Ca sens act: 0; IDE act: 2; TPT1 inhibitor: -2; IDE inh: -2; CRFBP-R2 agonist: -1

How did CC(C)c1c(C(=O)N/N=C/C2CC=CCC2)nnn1-c1nonc1N (stereo not given) do in these assays?
Cardiac RTF inh: -5; RTF Ca sens act: -4; IDE act: 0; TPT1 inhibitor: 1; IDE inh: 2; CRFBP-R2 agonist: 0

Results for COc1cccc(CN2CCN(Cc3cc4ccccc4[nH]3)CC2CCO)c1 (stereo not given) ?
Cardiac RTF inh: -1; RTF Ca sens act: 2; IDE act: 2; TPT1 inhibitor: 6; IDE inh: -1; CRFBP-R2 agonist: 57*

How did COc1ccc(/C=C(/NC(=O)c2ccco2)C(=O)N2CCc3ccccc32)cc1OC do in these assays?
Cardiac RTF inh: -1; RTF Ca sens act: 3; IDE act: 2; TPT1 inhibitor: -2; IDE inh: 5; CRFBP-R2 agonist: -5

How did CCCCCCc1cc2cc(C(=O)OCC)c(=O)oc2cc1O do in these assays?
Cardiac RTF inh: 3; RTF Ca sens act: -1; IDE act: 5; TPT1 inhibitor: -2; IDE inh: -1; CRFBP-R2 agonist: 21

Results for CCOc1ccc2nc3cc(NCc4ccc(OC)cc4)ccc3c(N)c2c1 ?
Cardiac RTF inh: -81; RTF Ca sens act: 76*; IDE act: -1; TPT1 inhibitor: -2; IDE inh: -17; CRFBP-R2 agonist: 43

How did O=C1C2C3C=CC(C3)C2C(=O)N1c1cccc(N2C(=O)C3C4C=CC(C4)C3C2=O)n1 (stereo not given) do in these assays?
Cardiac RTF inh: -7; RTF Ca sens act: 2; IDE act: -3; TPT1 inhibitor: 0; IDE inh: -7; CRFBP-R2 agonist: 73*

How did Cc1c(CN2CCCC(C)C2)c(O)n(CCO)c(=O)c1C#N (stereo not given) do in these assays?
Cardiac RTF inh: 4; RTF Ca sens act: 35*; IDE act: -2; TPT1 inhibitor: 2; IDE inh: 0; CRFBP-R2 agonist: 3

How did COc1ccc(NC(=O)c2cc(S(=O)(=O)N3CCOCC3)cn2C)cc1Cl do in these assays?
Cardiac RTF inh: -4; RTF Ca sens act: 3; IDE act: 4; TPT1 inhibitor: 1; IDE inh: -2; CRFBP-R2 agonist: 1

How did CCOC(=O)N1CCC(NC(=O)C2CCN(C(=O)c3cc4sccc4n3CC)CC2)CC1 do in these assays?
Cardiac RTF inh: -3; RTF Ca sens act: 8; IDE act: 0; TPT1 inhibitor: -1; IDE inh: 1; CRFBP-R2 agonist: 4
